Experimental findings from PubChem BioAssay AID449762 (Southern Research Specialized Biocontainment Screening …, 2010) are described below.

The term inhibition denotes the relative decrease from the control value, in per cent.

Among all 330,000 compounds or so, about 1,900 (0.58%) were called active. Roughly 4% stayed inconclusive and do not appear here. No stated cut-off is given here; in the data, inconclusive means inhibition above about 70% without an active follow-up result; inactive means below that. A selection follows. Potency and affinity values are given separately.

The nature of this test: M. tuberculosis growth inhibition, HTS (AID 449762).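 Further: bacterial growth assessed after seven days of incubation.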 Particulars: M. tuberculosis H37Rv growth inhibition, 7H9 media; at 25 µM; hits give high values.
As to `Oc1ccccc1CN1CCN(C(O)(c2ccccc2)c2ccccc2)CC1`, the inhibition is 12.9% (inactive).
Then `N/C(=N\OC(=O)c1cc(Cl)ccc1Cl)c1ccccn1`, with 30% (inactive); and `COc1cc(OC)c(C(=O)O/N=C(\N)c2ccccn2)cc1OC`, with 7.81% (inactive); and `C=CC[C@@H](CC(=O)N[C@@H](CO)Cc1ccccc1)C(=O)N[C@H](COC(=O)[C@@H](CC=C)Cc1ccc(F)cc1)C(C)(C)C`, with -11% (inactive).
For `CCc1ccc(/C=C2/C(=O)N(c3ccccc3)C(=S)N2CC(=O)OC)s1` the value was 10.2% (inactive).
For `CCc1ccc(/C=C2/C(=O)N(CC)C(=S)N2C)s1` the value was 12.3% (inactive); for `O=c1cc(CSc2ccc([N+](=O)[O-])cc2)nc2sccn12`, -11.9% (inactive); for `CCN(CC)CCCNC(=O)c1cc2c(Cl)nc3ccccc3c2s1`, 5.92% (inactive).
Turning to `O=C(NCCCN1CCCC1)c1cc2c(Cl)nc3ccccc3c2s1`, the inhibition was 9.47% (inactive).
For `O=[N+]([O-])c1ccc(C(=S)N2CCN(Cc3ccccc3)CC2)cc1` the value was 6.67% (inactive); for `CCCCOC(=O)Nc1ccc(S(=O)(=O)Nc2cc(C)nc(C)n2)cc1`, 50.1% (inactive).
For `CCCCOC(=O)Nc1ccc(S(=O)(=O)Nc2nc(C)cc(C)n2)cc1` the value was 0.81% (inactive).
On to `O=C(CSC(=S)N1CCCCC1)c1ccccc1`, for which the inhibition was 69.2% (inactive).
For `O=c1c(-c2ccc(O)cc2)coc2cc(O)ccc12` the value was 3.16% (inactive).
For `Cc1oc2cc(O)ccc2c(=O)c1-c1cnn(-c2ccccc2)c1` the value was -3.21% (inactive).
Then `CCc1ccc(-c2cc(C(=O)Nc3c(C)n(C)n(-c4ccccc4)c3=O)c3ccccc3n2)s1`, with 5.93% (inactive).
On to `Cc1[nH]n(-c2ccccc2)c(=O)c1/C=N/N(c1ccccc1)c1ccccc1`, for which the inhibition is 62.4% (inactive).
For `CCC(=O)N/C(N)=N/c1nc(C)c2cc(C)c(C)cc2n1` the value was 7.41% (inactive); for `Cc1cc2nc(/N=C(\N)NC(=O)N3c4ccccc4Sc4ccccc43)nc(C)c2cc1C`, -0.79% (inactive); for `CCCC(=O)N/C(N)=N/c1nc(C)c2cc(C)ccc2n1`, 45.9% (inactive).
Then `Cc1ccc2nc(N=C(N)N)nc(C)c2c1`, with 12.5% (inactive); and `COc1ccc(C(=O)Nc2cnccn2)cc1[N+](=O)[O-]`, with -6.82% (inactive).
For `O=C(CCN1C(=O)c2ccccc2C1=O)Nc1nc2ccccc2s1` the value was 10.8% (inactive); for `NC(=O)[C@@H]1CC2(CC(c3cccc(NC(=O)[C@H]4CCC(=O)N4)c3)=NO2)CN1C(=O)COc1ccc(Cl)cc1` (some centres not stated), 0.87% (inactive); for `Cc1cccc(C(=O)Nc2cccc3cccnc23)c1`, 25.4% (inactive).
As to `O=C(CSCc1ccccc1Cl)Nc1c[nH]c(=O)[nH]c1=O`, the inhibition was 1.55% (inactive).
Then `Cn1c(NCC(O)c2ccccc2)nc2c1c(=O)n(Cc1ccc(Cl)cc1)c(=O)n2C` (configuration not stated), with 48.9% (inactive); and `CC(O)CNc1nc2c(c(=O)n(Cc3ccc(Cl)c(Cl)c3)c(=O)n2C)n1C` (configuration not stated), with 6.85% (inactive).
For `CCOC(=O)c1ccc(COC(=O)CNC(=O)CNC(=O)Cc2ccccc2)cc1`, the inhibition is -12.4% (inactive).
For `COc1cc(OC)c(NC(=O)CCCNC(=O)Cn2cnc3sc(C)c(C)c3c2=O)cc1Cl` the value was -3.56% (inactive).
Then `CCN(CC(=O)Nc1ccc(NC(C)=O)cc1)C(=O)c1ccccc1SCC(=O)N1CCCC1`, with 6.02% (inactive); and `O=C(NCCOc1ccccc1F)c1cccc(S(=O)(=O)N2CCN(c3ccccc3)CC2)c1`, with 4.44% (inactive).
Then `c1ccc(-c2ccc3ccccc3n2)cc1`, with -0.21% (inactive).
Turning to `c1ccc2nc(-c3ccncc3)ccc2c1`, the inhibition is -14.1% (inactive).
Then `Cc1cc(C)c(C#N)c(SCC(=O)c2cc(C)n(CCc3ccccc3)c2C)n1`, with -0.68% (inactive); and `O=C(NCCCN1CCOCC1)c1ccc(Sc2ccc(F)cc2)c([N+](=O)[O-])c1`, with -0.04% (inactive).
Then `COc1ccc(NC(=O)CNC(=O)C2CCCCC2)cc1`, with 13.5% (inactive); and `NS(=O)(=O)c1ccc(NC(=O)CSC2CCCCC2)cc1`, with -6.63% (inactive).
For `CCC(C)NC(=O)CN1C(=O)NC2(CCOc3ccccc32)C1=O` (configuration not stated) the value was 7.03% (inactive); for `CC(C)C1(C(C)C)OC(=O)c2ccccc21`, 0.62% (inactive).
On to `CCCn1ncc(CN2CCC(Cc3cccc(F)c3)(C(=O)OCC)CC2)c1C`, for which the inhibition was -1.6% (inactive).
Then `COc1ccc(OCC(O)Cn2c(=N)n(Cc3ccccc3)c3ccccc32)cc1` (configuration not stated), with 26.5% (inactive); and `N=c1n(Cc2ccccc2)c2ccccc2n1CC(O)COc1ccccc1` (configuration not stated), with 14.3% (inactive).
For `CC(=O)CCC(=O)N1CCCC(CNC(=O)c2ccc(-c3ccccc3)cc2)C1` (configuration not stated) the value was -4.64% (inactive); for `CSCC(=O)N1CCCC(CNC(=O)c2ccc(-c3ccccc3)cc2)C1` (configuration not stated), 3.04% (inactive); for `CC(C)(C)OC(=O)C[C@H]1C/C=C\C[C@H](CC(=O)NCCO)C(=O)NC[C@H](c2ccccc2)OC1=O`, -2.46% (inactive).
Then `COc1cccc(N(C(=O)CNC(=O)c2ccco2)C(C(=O)NC2CCCC2)c2ccncc2)c1` (configuration not stated), with 0.28% (inactive).
With `O=C(O)CCCn1cc(NC(=O)COc2ccccc2)cn1`, the inhibition was 1.85% (inactive).
For `O=C(Cc1ccc(Cl)cc1)NCCCn1ccnc1` the value was 0.59% (inactive).
On to `Clc1ccc(SCCn2ccnc2)cc1`, for which the inhibition is -6.09% (inactive).
Take `CCNCCNC(=O)c1c(O)c2c([nH]c1=O)CCCC2`: the inhibition was -0.1% (inactive).
For `Cc1nn(Cc2ccc(Cl)cc2Cl)c(C)c1NC(=O)CCl` the value was 70.1% (inactive); for `Cc1ccc(CCNC(=O)C2CC(c3cccc(F)c3)=NO2)cc1` (configuration not stated), 0.56% (inactive); for `C=CCOc1c(Cl)cc(CNc2nccs2)cc1OC`, 56.1% (inactive).
Then `C=CCOc1ccc(CNc2nccs2)cc1OC`, with -5.03% (inactive).
Then `CCCOc1ccc(C(=O)N/N=C/c2c[nH]c3ccc(Br)cc23)cc1`, with 1.55% (inactive).
On to `COc1ccccc1Nc1cc(C)nc2c(C)ccc([N+](=O)[O-])c12`, for which the inhibition was -0.28% (inactive).
Then `Cc1cc(Nc2ccccc2)c2c([N+](=O)[O-])cc(C)c(C)c2n1`, with 6.4% (inactive); and `COC(=O)C1=C(COc2ccc(C=O)cc2OC)NC(=O)NC1c1cc(C)ccc1C` (configuration not stated), with -8.91% (inactive); and `Cc1cc(C)c2oc(=O)cc(CN3CCC(C)CC3)c2c1`, with 5.8% (inactive).
Then `Cc1coc2c(C)c3oc(=O)c(CCC(=O)N4CCC(C(=O)NCCCC(=O)O)(c5ccccc5)CC4)c(C)c3cc12`, with 5.29% (inactive); and `CC12CCC(C(=O)Nc3cccnc3)(CC1=O)C2(C)C` (configuration not stated), with -6.21% (inactive); and `O=C(NN(c1ccccc1)c1ccccc1)c1ccc([N+](=O)[O-])o1`, with 56.9% (inactive).
For `O=C(NCC1CCCO1)c1ccc([N+](=O)[O-])o1` (configuration not stated) the value was -10.8% (inactive).
For the compound `C=CCn1c(SCC(=O)NCC2CCCO2)nc2scc(-c3ccccc3)c2c1=O` (configuration not stated), the inhibition was -12.7% (inactive).
In the case of `CCOCCCNC(=S)NCCCNc1nc2cc3c(cc2cc1C#N)OCO3`, the inhibition is -2.17% (inactive).
For the compound `Cc1ccc(C(=O)/C=C/Nc2ccc(S(=O)(=O)Nc3cc(C)nc(C)n3)cc2)cc1`, the inhibition is 4.23% (inactive).
For `CCOc1cc(/C=N/NC(=O)C(=O)Nc2cc(Cl)ccc2C)ccc1O`, the inhibition was 5.58% (inactive).
In the case of `CC(=O)c1cnn(-c2ccccc2)c1C`, the inhibition was -0.96% (inactive).
Then `Cc1c(C(=O)NCc2ccccc2)cnn1-c1ccccc1`, with 0.38% (inactive).
For `O=C(NN=C1CCCCCC1)c1ccc(Cl)s1` the value was -7.6% (inactive); for `O=C(Nc1ccc(N2CCN(C(=O)c3ccccc3F)CC2)cc1)c1cncc(Br)c1`, 32.6% (inactive).
Then `COc1ccc(NC(=O)CN(C)CC(=O)N(C)C2(C#N)CCC(C)CC2)cc1` (configuration not stated), with 6.58% (inactive).
For the compound `O=C1Nc2ccccc2/C1=N\c1sc2c(c1C(=O)Nc1ccccc1)CCCC2`, the inhibition is -6.89% (inactive).
Regarding `COc1ccc(-c2noc(N3CCC(C(=O)Nc4ccccc4F)CC3)n2)cc1`, the inhibition was -6.51% (inactive).
Then `COc1ccc(N2CCc3c(C)nc(SC)nc32)cc1`, with 37.6% (inactive); and `CSc1nc(C)c2c(n1)N(c1ccc(F)cc1)CC2`, with 5.53% (inactive).
For `Cc1cccc(NC(=O)Cn2nnc(-c3cccs3)n2)c1C`, the inhibition was 4.16% (inactive).
Then `Cc1cc2ccccc2c(=O)n1CC(=O)NCC(=O)N1CCN(c2ccccc2)CC1`, with 3.46% (inactive).
For `CC12CCC(C(=O)N3CCCCCC3)(OC1=O)C2(C)C` (configuration not stated) the value was 0.66% (inactive).
Then `O=C(c1ccc2nc(N3CCOCC3)sc2c1)N1CCCC1`, with -5.7% (inactive); and `O=C(c1ccc2nc(N3CCOCC3)sc2c1)N1CCN(C(=O)c2ccco2)CC1`, with -6.14% (inactive).
As to `Cc1ccc(S(=O)(=O)N(C)c2ccc(OCC(=O)Nc3ccc(C(=O)N(C)C)cc3)cc2)cc1C`, the inhibition is -1.34% (inactive).
Then `Cn1cc(C(=O)N/N=C/C2=C(N3CCOCC3)C(=C/c3ccc([N+](=O)[O-])cc3)/CC2)ccc1=O`, with 2.15% (inactive); and `COc1cc(C(=O)NC(=S)Nc2ccc3[nH]c(=O)[nH]c3c2)cc(OC)c1OC`, with 5.44% (inactive); and `COCCCN1C(=O)C(=O)/C(=C(/O)c2ccc(OC)cc2)C12C(=O)N(C)c1ccccc12` (configuration not stated), with 0.02% (inactive).
For `O=C(/C=C\c1cccs1)c1c(O)ccc2ccc(=O)oc12` the value was 69.8% (inactive); for `CCN(CC)S(=O)(=O)c1ccc2oc(SCC(=O)NC3CC3)nc2c1`, -7.6% (inactive); for `CCN(CC)S(=O)(=O)c1ccc2oc(SCC(=O)NCc3ccccc3)nc2c1`, -7.94% (inactive).
For `COC(=O)C1=C(C)N(c2ccc(OC)cc2)C(=O)/C1=C\c1cccs1` the value was -1.06% (inactive); for `CC(=O)c1ccc(OCC(=O)c2cc(C)n(-c3ccc4c(c3)OCO4)c2C)cc1`, -1.32% (inactive).
Take `O=C(c1cc(Br)ccc1Cl)N1CCN(c2ncccn2)CC1`: the inhibition is 6.19% (inactive).
